Measurements as given in PubChem BioAssay AID1159580 (chemical genetic matrix, 2015).
Values joined by “and” are separate entries in the source; they are usually repeats but may differ in a detail not shown here. Identical values can stand only once. Out of some 5,500 compounds screened, about 2,000 (36%) were called active. Another 18% or so got no clear call; they are omitted. Cut-off read from the data, not from the text of the source: active = normalized growth mostly below about 0.91 (no sharp cut-off); inconclusive = no clear call, values can overlap the other calls; inactive = mostly above about 0.92. Some of the results follow.

Experiment: chemical genetic growth profiling, strain panel (AID 1159580);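 note: tested at 20 µM; growth read once vehicle control cultures reached saturation at 30 °C; 1 = growth at the plate median or of vehicle wells; lower values mean less growth of the strain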
Conditions: S. cerevisiae deletion strains, growth OD

Measured: normalized growth

CC1=CCc2c(cc3oc(C)cc(=O)c3c2O)OC1
inactive: locus YAL021C, strain ccr4, stronger effect = lower value 0.991 | locus YAL026C, strain drs2, stronger effect = lower value 0.964 | locus YAL030W, strain snc1, stronger effect = lower value 0.972 | locus YBL061C, strain skt5, stronger effect = lower value 0.971 | locus YBR009C, strain hhf1, stronger effect = lower value 0.954 | locus YBR021W, strain FUR4, stronger effect = lower value 0.856 | locus YBR023C, strain chs3, stronger effect = lower value 0.977 | locus YBR171W, strain sec66, stronger effect = lower value 0.94 | locus YBR229C, strain ROT2, stronger effect = lower value 0.98 | locus YBR231C, strain swc5, stronger effect = lower value 0.966 | locus YBR279W, strain paf1, stronger effect = lower value 0.982 | locus YCL011C, strain gbp2, stronger effect = lower value 0.929 | locus YCL016C, strain dcc1, stronger effect = lower value 0.982 | locus YCL029C, strain bik1, stronger effect = lower value 0.951 | locus YCL061C, strain MRC1, stronger effect = lower value 0.954 | locus YCL069W, strain vba3, stronger effect = lower value 0.954 | locus YCR088W, strain abp1, stronger effect = lower value 0.961 | locus YDL005C, strain med2, stronger effect = lower value 1 | locus YDL035C, strain GPR1, stronger effect = lower value 0.863 | locus YDL040C, strain nat1, stronger effect = lower value 0.984 | locus YDL101C, strain DUN1, stronger effect = lower value 0.943 | locus YDL134C, strain PPH21, stronger effect = lower value 0.907 | locus YDL185W, strain tfp1, stronger effect = lower value 0.962 | locus YDR001C, strain nth1, stronger effect = lower value 0.949 | locus YDR069C, strain doa4, stronger effect = lower value 0.988 | locus YDR137W, strain rgp1, stronger effect = lower value 0.913 | locus YDR150W, strain NUM1, stronger effect = lower value 0.96 | locus YDR159W, strain sac3, stronger effect = lower value 1.02 | locus YDR297W, strain sur2, stronger effect = lower value 0.968 | locus YDR334W, strain swr1, stronger effect = lower value 0.965 | locus YDR335W, strain msn5, stronger effect = lower value 0.987 | locus YDR388W, stronger effect = lower value 0.957 | locus YDR392W, strain spt3, stronger effect = lower value 0.893 | locus YEL003W, strain gim4, stronger effect = lower value 0.929 | locus YEL037C, strain rad23, stronger effect = lower value 0.96 | locus YEL061C, strain CIN8 (second series), stronger effect = lower value 0.966 | locus YEL061C, strain CIN8, stronger effect = lower value 0.952 | locus YER015W, strain faa2, stronger effect = lower value 0.975 | locus YER016W, strain bim1, stronger effect = lower value 0.985 | locus YER110C, stronger effect = lower value 0.933 | locus YER111C, strain swi4, stronger effect = lower value 0.967 | locus YER155C, strain BEM2 (second series), stronger effect = lower value 0.867 | locus YER155C, strain BEM2, stronger effect = lower value 0.96 | locus YER167W, strain BCK2, stronger effect = lower value 0.924 | locus YFR010W, strain ubp6, stronger effect = lower value 0.953 | locus YGL078C, strain dbp3, stronger effect = lower value 0.944 | locus YGL086W, strain mad1, stronger effect = lower value 0.934 | locus YGL167C, strain pmr1, stronger effect = lower value 0.979 | locus YGL173C, strain kem1, stronger effect = lower value 0.959 | locus YGL227W, strain vid30, stronger effect = lower value 0.964 | locus YGL240W, strain doc1, stronger effect = lower value 0.951 | locus YGL248W, strain PDE1, stronger effect = lower value 0.901 | locus YGL253W, strain hxk2, stronger effect = lower value 0.987 | locus YHR013C, strain ard1, stronger effect = lower value 0.924 | locus YHR027C, strain rpn1, stronger effect = lower value 0.984 | locus YHR079C, strain IRE1, stronger effect = lower value 0.96 | locus YHR094C, strain hxt1, stronger effect = lower value 0.972 | locus YHR129C, strain ARP1, stronger effect = lower value 0.925 | locus YHR142W, strain chs7, stronger effect = lower value 0.888 | locus YHR200W, strain rpn10, stronger effect = lower value 0.921 | locus YIL073C, strain SPO22, stronger effect = lower value 0.909 | locus YIL125W, strain kgd1, stronger effect = lower value 0.964 | locus YIR030C, strain dcg1, stronger effect = lower value 0.969 | locus YJL092W, strain hpr5, stronger effect = lower value 0.956 | locus YJL095W, strain BCK1 (second series), stronger effect = lower value 0.98 | locus YJL115W, strain asf1, stronger effect = lower value 0.973 | locus YJL129C, strain trk1, stronger effect = lower value 0.912 | locus YJL134W, strain LCB3, stronger effect = lower value 0.978 | locus YJL154C, strain vps35, stronger effect = lower value 0.956 | locus YJL164C, strain tpk1, stronger effect = lower value 0.952 | locus YJL166W, strain qcr8, stronger effect = lower value 0.983 | locus YJL168C, strain set2, stronger effect = lower value 0.968 | locus YJR066W, strain TOR1, stronger effect = lower value 0.915
0.756 (active) and 0.945 (inactive): locus YJL095W, strain BCK1, stronger effect = lower value
0.892 (active) and 0.959 (inactive): locus YHR030C, strain SLT2, stronger effect = lower value
active: locus YAL013W, strain DEP1, stronger effect = lower value 0.886 | locus YDL074C, strain BRE1, stronger effect = lower value 0.703 | locus YDL192W, strain arf1, stronger effect = lower value 0.901 | locus YDR101C, strain arx1, stronger effect = lower value 0.887 | locus YDR162C, strain NBP2, stronger effect = lower value 0.738 | locus YDR195W, strain ref2 1.2 [resistant] | locus YDR318W, strain mcm21, stronger effect = lower value 0.885 | locus YDR502C, strain sam2, stronger effect = lower value 0.86 | locus YGR078C, strain PAC10, stronger effect = lower value 0.785 | locus YGR135W, strain pre9, stronger effect = lower value 0.802 | locus YGR229C, strain SMI1, stronger effect = lower value 0.679 | locus YGR252W, strain gcn5, stronger effect = lower value 0.741 | locus YHR079C, strain IRE1 (second series), stronger effect = lower value 0.91 | locus YIL066C, strain RNR3, stronger effect = lower value 0.858 | locus YJL187C, strain SWE1 (second series), stronger effect = lower value 0.867 | locus YJR043C, strain POL32, stronger effect = lower value 0.792
